# Measurements taken from ChEMBL document CHEMBL3988442, “University of Dundee, Small-Polar-MMV Screening Library” (2021).
# Assays:
# [1] = biological target: T1, Aspartate--tRNA(Asp/Asn) ligase (Mycobacterium tuberculosis (strain ATCC 25618 / H37Rv)) (UniProt P9WFW3); test: Assay for Asp RNA synthetase-1 from Mycobacterium tuberculosis; assay type: functional; design: scale not given: direction of the effect not stated beside the values; conditions: 30 µM; further: in the data most compounds retested in dose-response had high values
# T1 sequence (whole entry): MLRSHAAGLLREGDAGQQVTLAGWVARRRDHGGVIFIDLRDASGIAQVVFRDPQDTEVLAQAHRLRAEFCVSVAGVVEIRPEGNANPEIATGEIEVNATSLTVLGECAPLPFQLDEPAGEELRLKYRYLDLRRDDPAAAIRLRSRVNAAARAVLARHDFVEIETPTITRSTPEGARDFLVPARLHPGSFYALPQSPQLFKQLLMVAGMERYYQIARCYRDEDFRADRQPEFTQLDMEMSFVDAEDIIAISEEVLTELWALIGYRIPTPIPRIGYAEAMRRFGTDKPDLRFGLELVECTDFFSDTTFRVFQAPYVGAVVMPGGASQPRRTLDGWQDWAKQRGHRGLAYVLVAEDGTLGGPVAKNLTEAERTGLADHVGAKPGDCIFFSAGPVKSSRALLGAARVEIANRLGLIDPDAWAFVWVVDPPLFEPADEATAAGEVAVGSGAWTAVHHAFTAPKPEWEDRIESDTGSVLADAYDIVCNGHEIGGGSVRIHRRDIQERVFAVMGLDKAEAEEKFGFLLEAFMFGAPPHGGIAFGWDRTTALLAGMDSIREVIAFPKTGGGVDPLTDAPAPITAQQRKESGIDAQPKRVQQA
# [2] = biological target: Shiga toxin 2 (Escherichia coli O157:H7) (UniProt P09385+P09386); test: E. coli 0.157:H7 Shiga Toxin SOP - stx2 screening assay; assay type: functional; design: scale not given: direction of the effect not stated beside the values; conditions: 30 µM
SMILES,Percent Effect [1],Percent Effect [2]
CC(=O)Nc1nc(C(=O)N2CCCC(n3ccnc3)C2)cs1 (stereo unspecified),-1.21%,0.121%
Cc1cccc(C)c1OCCC(=O)N1CCC(c2nncn2C)CC1,-2.43%,-9.22%
c1ccc(CCNC2CCc3ncnn3C2)nc1 (stereo unspecified),5.83%,-16.7%
